NS3h inh CB = hepatitis C NS3 helicase inhibition, primary screen | 16,000 compounds, 1.6% hits | NS3h Cy5-dT15 DNA binding, fluorescence polarization | AID 687043 | inhibition, % at 100 µM;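 active = inhibition above the average over every tested compound plus 3 SD, cut at about 40% in these data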
Cy5 interf NS3h = enhances or quenches Cy5 fluorescence in NS3h assay | Cy5-dT15 DNA with NS3h, fluorescence interference; actives lie on both sides; signal over control mean, under 1 quenches | fluorescence interference ratio at 100 µM | 16,000 compounds, 6% hits | AID 720488;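 active = compound fluorescence over control fluorescence at most 0.8, a quencher, or at least a set upper limit, an enhancer; inactive = ratio between 0.8 and the set upper limit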
Each line names hits and unclear results; the compound was inactive in the other large screens. An excerpt weighted towards active compounds, which were near 7.6% of everything screened.

Cn1cnc2cc(Nc3nnc(-c4ccc(Cl)cc4)c4ccccc34)ccc21	Cy5 interf NS3h 0.7
CCCCCCCCNC(=O)CCC(=O)O	none
COC(=O)c1ccccc1NC(=O)Cn1cnc([N+](=O)[O-])n1	Cy5 interf NS3h 0.69
CCOC(=O)C1=C(C)NC(C)=C(C(=O)OCC)C1c1ccc(N(C)C)cc1	none
O=C(NC(CO)C(O)c1ccc([N+](=O)[O-])cc1)c1ccc2ccccc2n1 (stereo not drawn)	Cy5 interf NS3h 0.62
CCCc1nccn1S(=O)(=O)c1ccc(Br)c2ccccc12	none
O=C(Cc1ccc(Cl)cc1)Nc1ccc(-c2nc3ccccc3o2)cc1	none
O=C1OC(c2ccccc2Br)=N/C1=C\c1cccs1	none
COC(=O)C1=C(O)/C(=C\c2cccc(Br)c2)N=C1C	none
COc1ccc(C(=O)Oc2cccc(C(=S)N3CCOCC3)c2)cc1	none
CCC(C)NCC(O)Cn1c2ccc(Cl)cc2c2cc(Cl)ccc21 (stereo not drawn)	Cy5 interf NS3h 0.77
COc1ccc(Oc2ccc(N)cc2)cc1	none
Cc1cccc(COc2ccc3c(oc(=O)c4ccccc43)c2C)c1	none
O=C1c2ccccc2C(=O)N1/N=C\c1c(O)ccc2ccccc12	Cy5 interf NS3h 0.62
C=CCCCC(=O)Nc1ccc(-c2ccc(NC(=O)CCCC=C)cc2)cc1	none
CS(=O)(=O)N1CCN(Cc2ccccc2[N+](=O)[O-])CC1	Cy5 interf NS3h 0.72
O=C(NCCc1ccc(Cl)cc1)Nc1ccc(Br)cc1	none
CS(=O)(=O)N1CCN(Cc2ccccc2C(F)(F)F)CC1	Cy5 interf NS3h 0.55
Cc1nc2cc(-c3ccccc3Cl)[nH]n2c(=O)c1Cl	none
COc1ccc(-c2nnc(Nc3ccc(C)cc3)c3ccccc23)cc1	none
CCOC(=O)c1ccc(NC(=O)CN(c2ccccc2CC)S(C)(=O)=O)cc1	none
Cc1ccc(N2C(=O)NC(=O)/C(=C\c3ccc(O)c(Br)c3)C2=O)cc1	none
COc1cccc(C(=O)N2N=C(c3cccc([N+](=O)[O-])c3)CC2(O)C(F)(F)F)c1 (stereo not drawn)	none
O=C(/C=C/c1ccccc1)NC(=S)Nc1ccc([N+](=O)[O-])cc1Cl	none
Cc1nc2cc(Nc3nnc(-c4ccc(Cl)cc4)c4ccccc34)ccc2n1C	Cy5 interf NS3h 0.67
CC(=O)Nc1ccc(NC(=O)c2ccc(Cl)c(Cl)c2)cc1	Cy5 interf NS3h 1.2
CC(C)(C)c1ccc(C(CC(=O)c2ccc(Br)cc2)S(=O)(=O)c2ccccc2)cc1 (stereo not drawn)	Cy5 interf NS3h 0.54
O=C(O)CN(c1ccccc1)S(=O)(=O)c1ccccc1[N+](=O)[O-]	none
Cc1ccc2c(c1)C(c1ccccc1Br)CC(=O)N2 (stereo not drawn)	none
NS(=O)(=O)c1ccc(NC(=O)COc2ccc3ccccc3c2)cc1	none
COc1ccc(CN2CCN(S(C)(=O)=O)CC2)cc1OCc1ccccc1	none
Cc1ccc(OCC(=O)Nc2cc(Cl)cc(Cl)c2)cc1C	none
CCn1c(C)nc2cc(C(=O)Nc3ccccc3)ccc21	none
COc1ccc(C(=O)Nc2ccc(C)c(Cl)c2)cc1OC	Cy5 interf NS3h 0.73
Cc1ccc(-n2nc(-c3ccccc3)c3c2C(=O)C=CC3=O)cc1	NS3h inh CB 44
Cc1ccc(CN2CCN(/N=C\c3ccccc3C)CC2)cc1	none
COc1ccc(/C=c2\sc3nc(-c4ccc(Cl)cc4Cl)nn3c2=O)cc1	none
CCN1C(=O)C(=Cc2ccc(-c3cccc(C(=O)O)c3)o2)C(=O)N(CC)C1=S	NS3h inh CB 54, Cy5 interf NS3h 1.2
O=C(c1ccc(F)cc1)c1ccc(NS(=O)(=O)c2ccc(Cl)cc2)cc1	Cy5 interf NS3h 1.2
COc1cccc(CN2CCN(S(C)(=O)=O)CC2)c1OC	Cy5 interf NS3h 0.65
O=S(=O)(Nc1ccc(O)cc1)c1ccc(F)cc1	none
CC1=C(C(=O)Nc2cccc(Cl)c2)C(c2ccccc2Br)NC(=S)N1 (stereo not drawn)	none
COc1ccc(S(=O)(=O)N2CCN(Cc3cccc(OC)c3)CC2)cc1	none
COc1cccc(C=C2C(=O)c3ccccc3C2=O)c1	none
Cc1cc(C(=O)Nc2ccc(N(C)C)cc2)ccc1[N+](=O)[O-]	Cy5 interf NS3h 0.24
CCOC(=O)C1CCN(C(=O)C(c2ccccc2)c2ccccc2)CC1	none
CCOc1cc(/C=C2\SC(=S)N(CC(C)C)C2=O)ccc1O	Cy5 interf NS3h 0.78
COc1ccc(Br)cc1CN1CCN(S(C)(=O)=O)CC1	Cy5 interf NS3h 0.67
S=C(NNc1nc2ccccc2s1)NC1CCCCC1	Cy5 interf NS3h 0.74
O=C1Nc2ccc([N+](=O)[O-])cc2C1=Nc1ccc(-c2ccc(N=C3C(=O)Nc4ccc([N+](=O)[O-])cc43)cc2)cc1	Cy5 interf NS3h 0.77
O=C(CCCOc1ccc(Cl)cc1Cl)Nc1ncn[nH]1	none
O=S(=O)(Nc1ccc(O)cc1)c1ccc(Br)cc1	none
O=c1oc(-c2ccc(Cl)cc2Cl)nc2ccccc12	none
Cc1ccc(S(=O)(=O)N2CCN(Cc3ccccc3[N+](=O)[O-])CC2)cc1	none
CCOC(=O)Cc1csc(NC(=O)COc2ccc(-c3ccccc3)cc2)n1	Cy5 interf NS3h 0.78
COc1ccc(NC(=O)CSc2ccccn2)cc1	none
CCCc1cc(=O)n2[nH]c(-c3ccc(C)cc3)cc2n1	Cy5 interf NS3h 1.2
Cc1ccc(NC(=O)C(=O)NCCC(C)C)c(C)c1	none
COc1cc(C2C(=C(O)c3ccccc3)C(=O)C(=O)N2c2cccc(C(F)(F)F)c2)ccc1O (stereo not drawn)	none
c1coc(CN2CCN(Cc3ccc4ccccc4c3)CC2)c1	none
O=C1NC(=O)N(c2cccc(Cl)c2)C(=O)/C1=C/c1ccc(O)c(Cl)c1	none
CC(C)CNC(=O)CN(c1ccccc1)S(=O)(=O)c1ccccc1[N+](=O)[O-]	Cy5 interf NS3h 0.69
O=C(NCC(c1ccccc1)c1ccccc1)Nc1cccc(Cl)c1	none
O=C(CCC(=O)OCC(F)(F)C(F)F)Nc1ccc(Cl)cc1Cl	Cy5 interf NS3h 0.78
N#C/C(=C\c1ccc(-c2ccccc2C(=O)O)o1)C(=O)Nc1ccccc1	none
S=C(c1cccc(OCc2ccccc2)c1)N1CCOCC1	Cy5 interf NS3h 0.64
C=CCCCC(=O)Nc1ccc(Cl)cc1Cl	none
O=C(Nc1ccc(/C=C/C(=O)c2cccs2)cc1)c1ccc(Br)cc1	none
O=C1NC(=O)N(Cc2ccccc2)C(=O)/C1=C/c1cccs1	none
CN(C)CC#CC(O)(c1ccccc1)c1ccccc1	none
CCOc1cc(/C=C2\SC(=S)N(C(C)C)C2=O)ccc1O	none
O=Cc1ccc(OC(=O)c2ccccc2I)cc1	Cy5 interf NS3h 0.7
COc1ccc(C(=O)Nc2ccc(C(N)=O)cc2)cc1[N+](=O)[O-]	Cy5 interf NS3h 0.78
CN1C(=O)C(=Cc2ccc(-c3ccc(Cl)c(C(=O)O)c3)o2)C(=O)N(C)C1=O	none
CCOC(=O)C1=C(C)N=C2SCCC(=O)N2C1c1ccc(OC)c(OC)c1 (stereo not drawn)	none
CC1(C)CC(=O)C2=C(C1)c1c(ccc3ccccc13)NC2c1ccccc1F (stereo not drawn)	Cy5 interf NS3h 0.75
Cc1cc2ncn(C(=O)c3ccc([N+](=O)[O-])cc3)c2cc1C	none
CC1(C)CC(=O)C(=Cc2cn(-c3ccccc3)nc2-c2cccc([N+](=O)[O-])c2)C(=O)C1	none
CC(=O)Nc1ccc(NC(=O)c2ccc(C(F)(F)F)cc2)cc1	Cy5 interf NS3h 0.76
O=[N+]([O-])c1cccc2c1NC(c1ccccc1F)C1CC=CC21 (stereo not drawn)	none
Cc1ccc2c(c1)c(-c1ccccc1)c(-c1ccccc1)n2CC(O)CN1C(=O)CSC1=O (stereo not drawn)	none
O=C1NC(=O)C(=Cc2ccccc2OCCOc2ccccc2)C(=O)N1	none
Cc1cc(NC(=O)c2ccc(Cl)c([N+](=O)[O-])c2)ccc1Br	none
